Test results as given in PubChem BioAssay (NCI).
The panel holds about 83,000 compounds, 20% with a hit somewhere; the sample as a whole holds those more often.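 Single-dose data. Exposure time 48 hours. Values below 10 considered active.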 Unmarked numbers belong to inactive results. The source made the active and inactive calls.

What was measured:
Assay in all cases: NCI-60 one-dose screen, 48 h (100 = growth as untreated, 0 = no growth, -100 = all killed)
Conditions in all cases: 10 µM unless noted
HCT-15 colon = test system: HCT-15 colon
HT29 colon = test system: HT29 colon
SNB-75 CNS = test system: SNB-75 CNS
SNB-19 CNS = test system: SNB-19 CNS
PC-3 prostate = test system: PC-3 prostate
SK-MEL-5 melanoma = test system: SK-MEL-5 melanoma
UACC-62 melanoma = test system: UACC-62 melanoma
LOX IMVI melanoma = test system: LOX IMVI melanoma
U251 CNS = test system: U251 CNS
SK-MEL-28 melanoma = test system: SK-MEL-28 melanoma

| Structure (SMILES) | growth (HCT-15 colon) | growth (HT29 colon) | growth (SNB-75 CNS) | growth (SNB-19 CNS) | growth (PC-3 prostate) [%] | growth (SK-MEL-5 melanoma) | growth (UACC-62 melanoma) | growth (LOX IMVI melanoma) | growth (U251 CNS) | growth (SK-MEL-28 melanoma) |
| --- | --- | --- | --- | --- | --- | --- | --- | --- | --- | --- |
| CSc1nc(NCc2ccccc2)c(C#N)c(-c2cccc([N+](=O)[O-])c2)n1 | 95.9% | 103% | 68.2% | 94.9% | 94.5 | 100% | 79% | 92.1% |  |  |
| COc1cccc(C2=NN3C(C2)c2cc(Br)cc(OC)c2OC32CCN(Cc3ccccc3)CC2)c1 (stereo not given) | 101% | 108% | 89.5% | 101% |  | 99.5% | 98.7% | 94.2% | 98.8% | 107% |
| COc1ccc2nc(NC(=O)CSc3nnc4n3S(=O)(=O)c3ccccc3N4c3ccccc3)sc2c1 | 93.7% | 102% | 77.5% | 97.2% |  | 99.1% | 82.6% | 85.5% | 94.9% | 109% |
| CC(=O)c1nc2ccccc2n1CC(=O)c1cccc(Cl)c1 | 27.3% | 94% | 21% | 24.1% |  | -13.2% (active) | 31.5% | 36.9% | 14.3% | 67.7% |
| COc1ccc(-n2nc(C)c3c(Oc4ccc(NC(=O)Nc5c(Cl)cccc5Cl)cc4)ncnc32)cc1 | 105% | 107% | 93.6% | 98.5% |  | 99.9% | 98.4% | 100% | 96.9% | 106% |
| COc1ccc(NC2=C(Sc3nc(C)cc(C)n3)C(=O)N(Cc3ccccc3)C2=O)cc1Cl | 73.8% [30 µM] | 60.1% [30 µM] | 84.4% [30 µM] | 95.4% [30 µM] |  | 57.9% [30 µM] | 71.5% [30 µM] | 93.2% [30 µM] | 86.9% [30 µM] | 103% [30 µM] |
| CCOC(=O)c1c(CN2CCN(C)CC2)nc2ccc(Cl)cc2c1-c1ccccc1 | 62.9% | 18% | 58.6% | 86.8% |  | 18.3% | 86.3% | 54.4% | 64.4% | -22.6% (active) |
| COc1ccc(C2CC(c3ccc(Cl)cc3)=NN2/C=C2\SC(=S)N(NC(=O)Cc3ccccc3Nc3c(Cl)cccc3Cl)C2=O)cc1 (stereo not given) | 68.7% | 57.7% | 58.4% | 18.2% |  | 81.9% | 63.2% | 26.9% | 54.1% | 92.1% |
| COc1ccc(CCNc2nc(SC)nc(-c3cccc([N+](=O)[O-])c3)c2C#N)cc1OC | 90.9% | 93.6% | 61.8% | 71.9% | 75.2 | 88.2% | 80.8% | 88.6% |  |  |
| O=[N+]([O-])c1ccccc1/C=N\NC(=S)N/N=C/c1ccccc1[N+](=O)[O-] | 35.8% | 21.5% | 72.4% | 69% |  | 59.1% | 55.5% | 43.4% | 62.7% | 78.2% |
| Cc1ccc2c(C(C[N+](=O)[O-])c3ccccc3F)c(-c3ccccc3)[nH]c2c1 (stereo not given) | 25.7% | 6.14% (active) | 24.6% | 49.1% |  | 48.1% | 42.4% | 36.4% | 25.3% | 63% |
| Cn1c(NCCc2ccc(O)c(O)c2)nc2c1c(=O)n(Cc1ccc(Cl)c(Cl)c1)c(=O)n2C | 45.7% | 94.4% | 56.1% | 84.3% |  | 65.4% | 73.9% | 86.5% | 77.9% | 77.3% |
| C(=C\c1nccc2c1[nH]c1ccccc12)/c1ccccc1 | 18.7% | 1.31% (active) | -20.1% (active) | 35% |  | 2.59% (active) | 39.3% | 25.5% | 15.1% | 49.6% |
| COc1ccc(S(=O)(=O)N2CCCCC2)cc1NC(=O)c1[nH]c(C)c2c1CCCCC2=O | 5.16% (active) | 11% | 5.25% (active) | 36.1% |  | -24.4% (active) | 14.5% | -56.6% (active) | 23.4% | 48.1% |
| C#CCOc1ccc2ncnc(NCc3cccc(NC(=O)CCl)c3)c2c1 | 22.6% [8.25 µM] | 19.9% [8.25 µM] | 55.7% [8.25 µM] | 37.8% [8.25 µM] |  | 23.8% [8.25 µM] | 31.8% [8.25 µM] | 46.7% [8.25 µM] | -19.2% [8.25 µM] (active) | 58.1% [8.25 µM] |
| COc1ccc2[nH]cc(-c3noc(C(=O)c4cn(C)c5ccc(F)cc45)n3)c2c1 | 94.4% | 109% | 74.6% | 96% |  | 92.5% | 88.2% | 93.2% | 101% | 105% |
| Cc1ccccc1COc1ccc(-c2ccnn2-c2ccc(Cl)cc2)cc1 | 39.9% | 17.6% | 60.7% | 62% |  | 66.6% | 60.7% | 64.3% | 46% | 69.4% |
| NC(CSC(c1ccccc1)(c1ccccc1)c1ccc(Cl)cc1)C(=O)O (stereo not given) | 19.3% | 2.26% (active) | 20.9% | 37.9% |  | 10.6% | 7.9% (active) | 36% | 12.2% | 33.4% |
| COc1ccccc1NS(=O)(=O)c1ccc2oc(SC(C)C)nc2c1 | 125% | 96.3% | 102% | 93.7% |  | 49.9% | 59.9% | 146% | 138% | 115% |
| CN(C)[C@@H]1C(=O)C(C(=O)NCc2nc3[nH]cnc(=S)c3[nH]2)=C(O)[C@@]2(O)C(=O)C3=C(O)c4c(O)cccc4[C@@](C)(O)[C@H]3C[C@@H]12 | 76.7% | 64.3% | 61.8% | 84.1% |  | 75.5% | 25.5% | 12.4% | 96% | 118% |
| CC(C)(C)c1cc(C(C)(C)C)cc(S(=O)(=O)Nc2cc3ccccc3cc2C(=O)NCCN)c1 | 38.8% | -43.7% (active) | 63.4% | 68.9% |  | 81.1% | 55% | -77.8% (active) | -21.8% (active) | -44.9% (active) |
| O=C(/C=C/c1ccc(C(F)(F)F)cc1)Nc1ccc(C=C2c3ccccc3C(=O)c3ccccc32)cc1 | 47.4% | 46.5% | 46.6% | 66.5% |  | 44.7% | 52.2% | 76.7% | 33.8% | 60.2% |
| CCOC(=O)n1cc(-c2nonc2-c2cn(C)c3ncccc23)c2cc(F)ccc21 | 68.8% | 83.2% | 64.3% | 91.6% |  | 81.5% | 62.2% | 83.8% | 77.2% | 102% |
| COc1ccc(-c2nc3cc(C(=O)Nc4cc(OC)c(OC)c(OC)c4)ccc3n2C2CCCCC2)cc1 | 80.2% | 102% | 82% | 98.1% |  | 77.8% | 80.2% | 95.5% | 96.6% | 97% |
| Oc1cccc(-c2nc(N3CCOCC3)c3c4c(sc3n2)CCCC4)c1 | 49.1% | 94.7% | 7.14% (active) | 62.3% |  | 46.6% | 43.8% | 50% | 52.7% | 57.8% |
| O=C(Nc1cccc2[nH]c(C(F)(F)F)nc12)c1ccc(-n2cnnn2)cc1 | 99.1% | 111% | 100% | 94% |  | 87.2% | 34.3% | 102% | 94.4% | 120% |
| CSc1nc(Nc2cccc(NC(=O)CCl)c2)c(C#N)c(-c2cccc([N+](=O)[O-])c2)n1 | 17.5% | 17.7% | 30.5% | 83.5% | 30.5 | 34.3% | 41% | -69.2% (active) |  | 102% |
| CN(C)S(=O)(=O)c1ccc(S(=O)(=O)Nc2cccc(Cl)c2N2CCCCC2)cc1 | 79.9% | 91.8% | 64.2% | 84.9% | 60.3 | 80.7% | 57.8% | 67.4% |  | 59.9% |
